Screens as filed in PubChem BioAssay.
FECH block – blocks human mitochondrial ferrochelatase activity; purified FECH, Ni-mesoporphyrin absorbance 550 nm; calls only at 10 µM (by protocol); 20,000 tested, 3.3% active; AID 1671448;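 active means enzyme reaction rate more than 3 SD below the solvent-only control wells on the same plate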;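 further: lower slope than DMSO wells means FECH inhibition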
Target sequence (P22830 whole entry, looked up): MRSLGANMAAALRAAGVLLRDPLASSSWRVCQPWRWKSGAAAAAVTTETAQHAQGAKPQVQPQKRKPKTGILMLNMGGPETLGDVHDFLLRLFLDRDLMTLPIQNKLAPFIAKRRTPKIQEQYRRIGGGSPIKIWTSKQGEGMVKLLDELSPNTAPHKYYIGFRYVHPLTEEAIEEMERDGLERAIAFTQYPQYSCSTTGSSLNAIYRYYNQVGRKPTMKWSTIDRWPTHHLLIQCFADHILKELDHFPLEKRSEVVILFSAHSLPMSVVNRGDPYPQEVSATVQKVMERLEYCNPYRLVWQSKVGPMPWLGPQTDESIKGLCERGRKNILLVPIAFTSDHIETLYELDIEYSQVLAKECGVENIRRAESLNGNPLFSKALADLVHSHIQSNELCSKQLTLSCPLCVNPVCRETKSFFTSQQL
Active calls of the source: *; i = inactive; + = active, no number. Many of the other results were omitted from the sample, so hits are more common in it than they were.

SMILES | FECH block
Cc1nonc1OCCNC(=O)Cc1c(C)[nH]c2c(F)cccc12 | i
Cc1cccc(C(=O)Nc2nc3n(n2)C(c2ccc(Cl)cc2)C=C(c2ccccc2)N3)c1 (stereo unspecified) | +
Cc1ccsc1-c1nccn1CCc1ccccn1 | i
O=C(CN1CCN(Cc2ccc(F)cc2Cl)S1(=O)=O)Nc1ccc2c(c1)OCO2 | i
CCCc1c(C)nc2ncnn2c1Sc1ccc(NC(=O)c2ccco2)cc1 | i
O=C(NCCn1c(-c2ccncc2)nc2cccnc21)Nc1ccc(Br)cc1F | i
CCN(C(=O)CN1CCCN(Cc2ccc(Cl)cc2)S1(=O)=O)c1ccccc1 | i
COc1cc(NC(=O)c2nc(N3CCOCC3)c3oc4ccccc4c3n2)cc(OC)c1 | i
COc1ccc(NC(=O)Cc2csc(NC(=O)Nc3cccc(Cl)c3)n2)cc1C | i
CCCNCc1cc(=O)n2[nH]c(NCc3ccc(Cl)cc3)nc2n1 | i
COCCn1c(CNC(=O)c2ccc(OC)cc2OC)nc2cccnc21 | i
COCc1nc2cccnc2n1C1CCN(S(=O)(=O)c2ccc(NC(C)=O)cc2)CC1 | +
CCc1ccc(S(=O)(=O)NCc2nc3cccnc3n2Cc2cccc(C)c2)cc1 | i
Cc1cccc(CN2CCCN(CC(=O)Nc3ccccc3)S2(=O)=O)c1 | i
CNC(=O)c1ccc(CNCC(=O)NC(C)c2ccc(C)cc2)o1 (stereo unspecified) | i
Cc1ccccc1-n1cccc1CN1CCC2(CC1)CN(C)CCN2C | i
C=CCSC(C)C(=O)N1CCCN(C2CCCC2)CC1 (stereo unspecified) | i
COc1ccc(CNC(=O)C2CCCN2S(=O)(=O)c2ccc3c(c2)CCCC(=O)N3)cc1 (stereo unspecified) | i
Cc1ccc(C2=CC(c3ccc(C)cc3)n3nc(NC(=O)c4cccc(Cl)c4)nc3N2)cc1 (stereo unspecified) | +
O=C(Nc1nc2n(n1)C(c1c(F)cccc1Cl)C=C(c1ccccc1)N2)c1ccccc1F (stereo unspecified) | i
Cc1ccc(C)c(N2CCN(S(=O)(=O)c3cc(C(=O)N4CCCC4)cs3)CC2)c1 | i
COc1cccc(NC(=O)c2nc3ccccc3n(C)c2=O)c1 | i
CC(=O)N1c2ccc(S(=O)(=O)N3CCCCC3)cc2CC1C(=O)NCCCN1CCCC1 (stereo unspecified) | i
CCc1cccc(C)c1NS(=O)(=O)c1cc(N2C(=O)CCS2(=O)=O)ccc1C | +
CCc1csc(CNC(=O)c2ncc[nH]2)n1 | +
SMILES | FECH block
O=S(=O)(NCCn1c(-c2ccccc2)nc2cccnc21)c1cccc(Cl)c1 | i
CCc1nc(OCC(=O)N2CCCC2)c2c(-c3ccc(F)cc3)noc2n1 | i
CC(C)c1cc(Nc2ccc(Br)cc2)n2nc(-c3cccnc3)nc2n1 | i
O=C1NCC(=O)N2CCN(C(=O)CN3CCC(c4ccccc4)CC3)CC12 (stereo unspecified) | i
CC(C)Cc1cc(C(=O)N2CCn3cncc3C2)on1 | i
Cc1ccc(CNC(=O)CN2C(=O)CN(C)C(=O)c3ccccc32)o1 | i
CCc1cccc(C)c1NC(=O)CSC1=NS(=O)(=O)c2ccccc2N1CC | +
Cc1ccc(Cl)cc1NC(=O)CN1CCCN(Cc2ccccc2)S1(=O)=O | i
FC(F)(F)CCc1ccnc(NC2CCOC2)n1 (stereo unspecified) | i
Cc1ccc(CN2CCN(CC(=O)Nc3ccc(C)c(C)c3)S2(=O)=O)cc1 | i
CCN(CC)CCNC(=O)C1CCN(c2ccc(-c3ccccc3)nn2)CC1 | i
Cc1cc(C)n2nc(CN(C(=O)c3ccc(Cl)cc3)c3ccc(F)cc3)nc2n1 | i
CN1CCNC(=O)C12CCN(C(=O)c1ccc3sc(N)nc3c1)CC2 | i
Cc1sc2nc(CCN)nc(NCCCc3ccncc3)c2c1C | i
CCOc1ccc(Nc2nc(NCCO)nc3c2cnn3-c2ccccc2)cc1 | i
CC1CCCC(C)N1CCCNC(=O)C1CCN(c2ncnc3c2nc2n3CCCCC2)CC1 (stereo unspecified) | i
CC(C)Cn1c(CNS(C)(=O)=O)nc2cccnc21 | +
OCCNc1nc(Nc2cccc(Cl)c2)c2cnn(-c3ccccc3)c2n1 | i
Cc1ccc(-c2ccnc(N3CCC4(CC3)CNC(=O)O4)n2)c(C)n1 | i
Cc1nc2c(c(NCCc3csc(-c4cccnc4)n3)n1)CCNC2 | i
COc1ccc(CNc2nc3nc(CNc4cccc(C(F)(F)F)c4)cc(=O)n3[nH]2)cc1 | i
O=c1c(Nc2ccccc2F)c(-c2ccc3c(c2)CCCC3)c1=O | +
CCCCOc1ccc(CNC(=O)c2ccc(CN3C(=O)CCn4nccc43)cc2)cc1 | i
COc1ccc(C(=O)Nc2ccccc2SCc2cc(=O)n3c(ncn3C(C)C)n2)cc1 | i
Cc1cc(C)cc(C(=O)Nc2cc(C)nn2-c2ncnc3c2cnn3-c2ccc(Cl)cc2)c1 | i
SMILES | FECH block
Cc1cc(Nc2ccc(OC(=O)c3ccncc3)cc2)n2nc(-c3cccnc3)nc2n1 | i
Cc1cccc(CN2CCCN(CC(=O)Nc3ccc(F)cc3)S2(=O)=O)c1 | +
CCCNc1ncc(C2NC(=O)NC(C)=C2C(=O)N(C)C(C)C)cn1 (stereo unspecified) | i
CCn1cc(CN(Cc2c(C)nn(C)c2Cl)CC(C)C)cn1 | i
COc1ccc(Nc2nc(N(C)C)nc3c2cnn3-c2ccccc2)cc1 | +
Cc1cccc(N2CCN(c3ncc(NS(=O)(=O)c4cc(F)ccc4C)cc3C(=O)O)CC2C)c1 (stereo unspecified) | +
CC(=O)Nc1ccc2c(c1)NC(=O)CC2COCc1ccccc1 (stereo unspecified) | i
CCCNCc1cc(=O)n2[nH]c(-c3ccc(C(C)(C)C)cc3)nc2n1 | i
Cc1cccc(CN2CCCN(CC(=O)Nc3c(C)cc(C)cc3C)S2(=O)=O)c1 | +
COc1ccc(Nc2nc(NCCO)nc3c2cnn3-c2ccccc2)cc1 | i
O=C(CN1CCCN(Cc2ccccc2)S1(=O)=O)Nc1cccc(Cl)c1 | i
CC(C)c1ccc2c(c1)-c1ccccc1S(=O)(=O)N2CC(=O)NCCSC1CCCCC1 | i
Cc1nc2nc(C)c(NC(=O)Nc3cccc(Cl)c3)c(=O)n2[nH]1 | i
COc1ccccc1-n1nc(CC(C)C)nc1C(C)n1ccnc1 (stereo unspecified) | +
CCCCN(CC)c1ncc(NS(=O)(=O)c2c(C)cc(C)cc2C)cc1C(=O)O | i
CNC(=O)c1ccc(Cn2c(=O)c3cc(OC)c(OC)cc3n(CC(N)=O)c2=O)cc1 | i
COc1ccc(S(=O)(=O)NCc2nc3cccnc3n2C2CC2)cc1OC | i
COCC(C)NC(=O)c1cccc(NCc2ccccn2)c1C (stereo unspecified) | i
COc1ccc(N2C(=O)CCS2(=O)=O)cc1S(=O)(=O)NCc1cccc(C)c1 | i
Cn1c(=O)c(C(=O)Nc2ccc(Oc3ccc(Cl)cc3)cc2)nc2ccccc21 | +
CCc1csc(CNC(=O)C2(c3ccc(F)cc3)CCOCC2)n1 | i
COc1cccc(CNS(=O)(=O)c2ccc3c(c2)CCN3C(=O)CCC(=O)N2CCOCC2)c1 | i
Cc1ccc(C2=CC(c3ccc(Cl)cc3)n3nc(NC(=O)c4ccc(F)cc4)nc3N2)cc1 (stereo unspecified) | +
Cc1cc(C)c2ncn(CCC(C)O)c(=O)c2c1 (stereo unspecified) | i
Cc1ccc(-c2cc(N3CCN(S(=O)(=O)c4ccc(F)cc4)CC3)ncn2)cc1 | i
CCC(C(=O)Nc1ccc(Nc2nc(C)cc(Nc3ccccc3)n2)cc1)c1ccccc1 (stereo unspecified) | i
